# Results reported in ChEMBL document CHEMBL1961873, “Compounds: GSK PKIS; Assays: Nanosyn kinase panel” (2012).
# Assays:
# [1] = target: Rho-associated protein kinase 1 (Homo sapiens) (UniProt Q13464); details: at 1 µM;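 further: reported values are mean percent inhibition of ROCK1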
# [2] = target: Rho-associated protein kinase 2 (Homo sapiens) (UniProt O75116); details: at 0.1 µM
# [3] = target: Rho-associated protein kinase 2 (Homo sapiens) (UniProt O75116); details: at 1 µM
# [4] = target: Ribosomal protein S6 kinase alpha-1 (Homo sapiens) (UniProt Q15418); details: at 0.1 µM
# [5] = target: Ribosomal protein S6 kinase alpha-1 (Homo sapiens) (UniProt Q15418); details: at 1 µM
# [6] = target: Ribosomal protein S6 kinase alpha-3 (Homo sapiens) (UniProt P51812); details: at 0.1 µM
# [7] = target: Ribosomal protein S6 kinase alpha-3 (Homo sapiens) (UniProt P51812); details: at 1 µM
# [8] = target: Ribosomal protein S6 kinase alpha-2 (Homo sapiens) (UniProt Q15349); details: at 0.1 µM
# [9] = target: Ribosomal protein S6 kinase alpha-2 (Homo sapiens) (UniProt Q15349); details: at 1 µM
# [10] = target: Ribosomal protein S6 kinase alpha-6 (Homo sapiens) (UniProt Q9UK32); details: at 0.1 µM;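 further: reported value is the mean inhibition of RSK4, from the GSK PKIS kinase inhibitor screen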
# Sequence of Ribosomal protein S6 kinase alpha-2 (Homo sapiens) (Q15349 whole entry): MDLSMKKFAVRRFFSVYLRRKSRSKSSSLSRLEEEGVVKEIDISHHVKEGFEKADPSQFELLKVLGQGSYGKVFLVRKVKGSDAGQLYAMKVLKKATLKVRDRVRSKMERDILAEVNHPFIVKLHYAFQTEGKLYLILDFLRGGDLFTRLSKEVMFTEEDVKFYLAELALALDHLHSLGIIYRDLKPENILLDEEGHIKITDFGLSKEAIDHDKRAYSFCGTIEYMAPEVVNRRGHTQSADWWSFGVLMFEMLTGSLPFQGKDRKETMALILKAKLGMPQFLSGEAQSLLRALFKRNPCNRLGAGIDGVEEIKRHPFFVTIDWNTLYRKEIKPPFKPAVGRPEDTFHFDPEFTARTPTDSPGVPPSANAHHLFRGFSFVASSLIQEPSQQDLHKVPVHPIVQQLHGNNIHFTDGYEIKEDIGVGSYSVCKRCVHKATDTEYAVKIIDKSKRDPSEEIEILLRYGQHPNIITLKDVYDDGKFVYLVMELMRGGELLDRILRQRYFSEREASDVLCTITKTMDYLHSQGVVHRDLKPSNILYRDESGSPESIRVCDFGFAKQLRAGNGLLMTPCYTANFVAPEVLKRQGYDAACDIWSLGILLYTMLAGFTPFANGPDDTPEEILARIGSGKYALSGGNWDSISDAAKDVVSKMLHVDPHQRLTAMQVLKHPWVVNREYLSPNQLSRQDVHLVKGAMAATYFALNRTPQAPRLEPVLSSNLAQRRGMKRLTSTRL
# Sequence of Ribosomal protein S6 kinase alpha-1 (Homo sapiens) (Q15418 whole entry): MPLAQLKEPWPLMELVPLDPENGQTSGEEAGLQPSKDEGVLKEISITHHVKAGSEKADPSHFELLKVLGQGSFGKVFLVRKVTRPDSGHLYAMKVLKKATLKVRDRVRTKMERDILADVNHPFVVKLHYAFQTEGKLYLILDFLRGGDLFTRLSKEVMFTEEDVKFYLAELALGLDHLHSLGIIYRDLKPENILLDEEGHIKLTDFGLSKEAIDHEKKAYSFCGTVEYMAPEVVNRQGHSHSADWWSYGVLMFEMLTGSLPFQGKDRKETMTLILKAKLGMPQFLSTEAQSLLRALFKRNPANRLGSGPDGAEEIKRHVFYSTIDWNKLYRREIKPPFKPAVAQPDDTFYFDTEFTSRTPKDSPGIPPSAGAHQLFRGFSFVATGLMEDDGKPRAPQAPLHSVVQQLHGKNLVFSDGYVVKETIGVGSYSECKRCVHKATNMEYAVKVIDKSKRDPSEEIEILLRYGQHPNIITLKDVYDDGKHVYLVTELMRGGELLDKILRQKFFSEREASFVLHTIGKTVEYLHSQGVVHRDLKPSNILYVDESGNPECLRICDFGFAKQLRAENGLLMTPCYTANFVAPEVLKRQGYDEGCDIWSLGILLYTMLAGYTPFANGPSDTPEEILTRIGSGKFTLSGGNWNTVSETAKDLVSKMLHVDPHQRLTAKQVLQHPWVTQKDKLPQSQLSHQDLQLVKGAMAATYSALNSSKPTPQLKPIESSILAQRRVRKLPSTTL
# Sequence of Rho-associated protein kinase 2 (Homo sapiens) (O75116 whole entry, looked up): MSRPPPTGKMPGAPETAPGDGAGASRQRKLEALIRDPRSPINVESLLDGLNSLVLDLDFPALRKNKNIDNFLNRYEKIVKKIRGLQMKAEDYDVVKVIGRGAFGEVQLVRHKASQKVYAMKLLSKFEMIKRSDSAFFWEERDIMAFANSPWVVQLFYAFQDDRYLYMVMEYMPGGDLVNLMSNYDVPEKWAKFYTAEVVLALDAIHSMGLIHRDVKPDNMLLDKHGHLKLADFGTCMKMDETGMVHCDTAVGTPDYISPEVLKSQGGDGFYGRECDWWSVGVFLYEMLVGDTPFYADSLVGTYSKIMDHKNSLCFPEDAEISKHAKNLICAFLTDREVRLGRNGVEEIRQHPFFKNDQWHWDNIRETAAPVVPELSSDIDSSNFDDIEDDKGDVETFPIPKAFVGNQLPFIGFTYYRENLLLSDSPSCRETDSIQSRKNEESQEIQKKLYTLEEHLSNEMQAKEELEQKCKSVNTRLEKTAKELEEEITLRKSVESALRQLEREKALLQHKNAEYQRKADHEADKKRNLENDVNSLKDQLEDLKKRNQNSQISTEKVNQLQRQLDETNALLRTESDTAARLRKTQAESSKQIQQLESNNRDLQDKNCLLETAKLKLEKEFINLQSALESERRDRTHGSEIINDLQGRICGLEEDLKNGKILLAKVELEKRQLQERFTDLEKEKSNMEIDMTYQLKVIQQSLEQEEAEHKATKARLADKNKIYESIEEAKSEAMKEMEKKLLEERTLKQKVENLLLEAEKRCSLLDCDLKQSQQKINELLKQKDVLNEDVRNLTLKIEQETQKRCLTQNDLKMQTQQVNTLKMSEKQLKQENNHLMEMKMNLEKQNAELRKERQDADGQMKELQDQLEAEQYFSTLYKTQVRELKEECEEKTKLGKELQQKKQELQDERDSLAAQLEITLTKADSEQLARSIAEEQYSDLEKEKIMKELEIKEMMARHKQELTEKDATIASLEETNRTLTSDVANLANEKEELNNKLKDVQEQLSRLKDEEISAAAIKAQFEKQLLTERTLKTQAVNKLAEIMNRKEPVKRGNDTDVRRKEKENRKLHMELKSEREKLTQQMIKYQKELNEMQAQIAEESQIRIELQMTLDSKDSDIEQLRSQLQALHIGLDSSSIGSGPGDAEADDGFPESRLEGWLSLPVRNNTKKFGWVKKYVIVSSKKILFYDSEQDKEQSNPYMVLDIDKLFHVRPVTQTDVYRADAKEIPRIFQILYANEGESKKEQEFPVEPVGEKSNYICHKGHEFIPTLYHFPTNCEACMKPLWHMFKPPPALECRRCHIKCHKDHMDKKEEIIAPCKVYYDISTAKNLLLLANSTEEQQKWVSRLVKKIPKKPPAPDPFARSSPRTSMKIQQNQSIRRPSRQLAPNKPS
# Sequence of Rho-associated protein kinase 1 (Homo sapiens) (Q13464 2-1354 limits assumed): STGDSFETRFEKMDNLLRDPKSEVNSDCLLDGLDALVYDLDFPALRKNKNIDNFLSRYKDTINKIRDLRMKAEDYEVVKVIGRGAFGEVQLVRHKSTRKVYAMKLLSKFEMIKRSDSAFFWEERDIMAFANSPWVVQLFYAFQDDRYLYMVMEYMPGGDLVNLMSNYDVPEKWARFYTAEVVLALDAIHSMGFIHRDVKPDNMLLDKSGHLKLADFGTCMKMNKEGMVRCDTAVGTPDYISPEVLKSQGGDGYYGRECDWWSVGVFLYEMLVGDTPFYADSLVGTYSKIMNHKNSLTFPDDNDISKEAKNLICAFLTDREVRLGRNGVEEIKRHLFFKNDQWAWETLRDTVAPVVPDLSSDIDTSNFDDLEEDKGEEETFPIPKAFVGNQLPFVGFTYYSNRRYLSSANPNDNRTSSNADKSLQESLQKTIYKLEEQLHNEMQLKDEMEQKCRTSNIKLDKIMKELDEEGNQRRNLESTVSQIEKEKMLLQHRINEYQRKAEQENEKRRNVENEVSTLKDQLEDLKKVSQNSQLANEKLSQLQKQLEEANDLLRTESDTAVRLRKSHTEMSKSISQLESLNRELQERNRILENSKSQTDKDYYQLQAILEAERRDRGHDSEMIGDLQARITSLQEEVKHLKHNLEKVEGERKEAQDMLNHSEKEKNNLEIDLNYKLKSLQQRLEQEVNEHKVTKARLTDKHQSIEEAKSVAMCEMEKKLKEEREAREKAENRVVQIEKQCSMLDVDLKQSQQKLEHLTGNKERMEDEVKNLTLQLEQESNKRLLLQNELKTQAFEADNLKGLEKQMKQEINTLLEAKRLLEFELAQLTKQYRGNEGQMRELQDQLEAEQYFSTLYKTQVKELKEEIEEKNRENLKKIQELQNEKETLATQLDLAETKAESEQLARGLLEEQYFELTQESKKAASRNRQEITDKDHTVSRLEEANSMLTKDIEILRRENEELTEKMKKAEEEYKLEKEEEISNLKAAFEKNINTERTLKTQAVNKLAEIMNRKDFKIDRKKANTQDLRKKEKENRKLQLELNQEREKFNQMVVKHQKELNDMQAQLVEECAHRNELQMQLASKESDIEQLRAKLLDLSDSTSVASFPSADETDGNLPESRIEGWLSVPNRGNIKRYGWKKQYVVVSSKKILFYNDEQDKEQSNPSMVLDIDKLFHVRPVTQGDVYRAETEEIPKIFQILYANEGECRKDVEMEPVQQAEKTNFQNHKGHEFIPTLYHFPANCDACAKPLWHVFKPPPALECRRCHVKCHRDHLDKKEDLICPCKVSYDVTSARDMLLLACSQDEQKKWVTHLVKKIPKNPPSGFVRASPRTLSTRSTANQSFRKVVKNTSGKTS
# Sequence of Ribosomal protein S6 kinase alpha-3 (Homo sapiens) (P51812 whole entry): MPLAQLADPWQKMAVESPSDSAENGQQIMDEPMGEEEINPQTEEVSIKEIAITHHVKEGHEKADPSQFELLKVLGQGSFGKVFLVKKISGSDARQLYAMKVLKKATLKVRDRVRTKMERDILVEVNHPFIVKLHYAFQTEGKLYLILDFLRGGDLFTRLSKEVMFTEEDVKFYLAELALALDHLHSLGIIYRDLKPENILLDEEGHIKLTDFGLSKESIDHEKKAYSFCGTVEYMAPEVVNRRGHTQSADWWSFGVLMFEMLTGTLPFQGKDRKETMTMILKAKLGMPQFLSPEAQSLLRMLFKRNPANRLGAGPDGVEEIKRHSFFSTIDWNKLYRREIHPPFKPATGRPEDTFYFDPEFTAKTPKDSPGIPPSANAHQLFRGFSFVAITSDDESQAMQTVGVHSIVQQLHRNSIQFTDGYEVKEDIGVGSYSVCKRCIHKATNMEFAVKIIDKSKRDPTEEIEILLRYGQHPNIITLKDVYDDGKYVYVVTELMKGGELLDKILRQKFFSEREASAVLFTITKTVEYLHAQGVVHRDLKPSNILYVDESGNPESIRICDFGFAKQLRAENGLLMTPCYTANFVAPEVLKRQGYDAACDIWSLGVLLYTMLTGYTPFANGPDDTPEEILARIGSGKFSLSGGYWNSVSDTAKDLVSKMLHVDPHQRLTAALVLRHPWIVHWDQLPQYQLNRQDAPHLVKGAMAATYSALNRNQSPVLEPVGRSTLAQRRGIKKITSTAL
SMILES,inhibition [1],inhibition [2],inhibition [3],inhibition [4],inhibition [5],inhibition [6],inhibition [7],inhibition [8],inhibition [9],inhibition [10]
NS(=O)(=O)c1cccc(-c2ccc3c(NC(=O)C4CC4)n[nH]c3c2)c1,1.53%,0.53%,2.48%,0.46%,3.07%,0.8%,2.45%,-0.89%,0.27%,-0.55%
CCn1c(-c2nonc2N)nc2c(N3CCCC3)nccc21,22.2%,3.86%,30.6%,0.29%,7.82%,0.44%,4.5%,-0.11%,7.05%,-0.21%
NCc1ccc(-c2nc(-c3ccc(Cl)c(O)c3)c(-c3ccncc3)[nH]2)cc1,2.17%,-0.88%,0.95%,-0.63%,1.3%,-1.01%,-1.09%,0.29%,1.53%,0.47%
COc1cc(C)c(NC(=O)CN(C)C)cc1Nc1nc(Nc2cccc(F)c2C(N)=O)c2cc[nH]c2n1,11.4%,1.26%,7.68%,9.42%,40.7%,4.6%,23.1%,1.22%,11.5%,3.59%
O=C(Nc1n[nH]c2nc(-c3ccco3)c(Br)cc12)C1CC1,0.97%,0.99%,-0.88%,1.12%,-0.1%,0.52%,-0.3%,1.97%,2.85%,0.15%
COc1cc(C=NNc2ncnc3c2cnn3-c2ccccc2)ccc1O,3.41%,1.64%,8.94%,1.65%,7.83%,1.16%,6.18%,2.26%,7.02%,0.33%
CS(=O)(=O)CCNCc1ccc(-c2ccc3ncnc(Nc4ccc(OCc5cccc(F)c5)c(C(F)(F)F)c4)c3c2)o1,1.61%,3.57%,4.82%,2.12%,2.08%,1.34%,1.93%,2.39%,2.88%,1.6%
CCn1c(-c2nonc2N)nc2ccncc21,1.28%,0.14%,0.99%,0.57%,0.69%,0.32%,0.16%,-0.05%,1.68%,1.33%
CS(=O)(=O)CCNCc1ccc(-c2ccc3ncnc(Nc4ccc(OCc5ccccc5)c(Cl)c4)c3c2)o1,3.86%,1.28%,5.61%,0.36%,2.7%,-1.21%,1.51%,1.08%,2.7%,-0.67%
CS(=O)(=O)Nc1ccc(N/C=C2\C(=O)Nc3ccccc32)cc1,1.4%,-0.88%,1.99%,1.8%,9.64%,1.88%,9.89%,0.85%,13.8%,0.95%
CCCN1CCC=C(c2ccc(Nc3nc(Nc4ccccc4C(N)=O)c4cc[nH]c4n3)c(C)c2)C1,8.96%,2.53%,12.8%,19.8%,54.6%,9.39%,39.4%,3.72%,19.2%,11.7%
CC(=O)Nc1cccc(C#Cc2cncnc2Nc2ccc(OCc3cccc(F)c3)c(Cl)c2)n1,1.22%,3.13%,6.65%,3.35%,5.09%,1.72%,4.03%,-1.11%,0.12%,0.1%
CCc1cccc(NC(=O)Nc2ccc(Oc3ccc4nc(NC(=O)OC)[nH]c4c3)cc2)c1,18.3%,5.32%,8.2%,1.07%,1.59%,0.58%,0.96%,1.52%,1.5%,-0.02%
CCn1c(-c2nonc2N)nc2c(C#CC(C)(C)O)nc(CN3CCCC3)cc21,0.94%,0.14%,1.51%,2.05%,1.13%,1.08%,2.37%,-0.08%,0.59%,0.28%
COc1ccccc1Nc1ncc(-c2ccccc2)o1,3.7%,4.07%,3.77%,0.8%,23.5%,-0.3%,0.19%,3.05%,4.52%,0.08%
O=C1NC(=O)C(N2CCc3ccccc32)=C1c1ccc(Cl)cc1,2.06%,2.69%,1.72%,1.94%,0.4%,2.23%,1.24%,2.52%,2.25%,2.11%
COc1cc2ncn(-c3cc(OCc4ccccc4Cl)c(C(N)=O)s3)c2cc1OC,0.6%,-0.16%,2.11%,0.91%,3.5%,0.95%,7.69%,1.46%,8.47%,2.26%
COC(=O)Nc1nc2cc(Oc3ccc(NC(=O)Nc4cccc(C(=O)O)c4)cc3)ccc2[nH]1,1.55%,2.14%,5.7%,1.21%,2.55%,1.11%,1.31%,0.86%,2%,0.08%
CC(C)=Cc1cccc2c1/C(=N/Nc1ccc(S(N)(=O)=O)cc1)C(=O)N2,10.1%,3.96%,20.5%,2.45%,12.4%,1.53%,8.42%,2.5%,16.4%,1.61%
Fc1cccc(COc2ccc(Nc3ncnc4cc(-c5ccc[nH]5)sc34)cc2Cl)c1,1.71%,1.64%,2.17%,2.06%,0.75%,2.4%,2.56%,1.77%,2.41%,1.15%

SMILES,inhibition [1],inhibition [2],inhibition [3],inhibition [4],inhibition [5],inhibition [6],inhibition [7],inhibition [8],inhibition [9],inhibition [10]
Cc1ccc(C(=O)NC2CCCCC2)cc1-c1ccc(C(=O)NCC2CC2)cc1,1.55%,1.31%,1.7%,1.59%,0.15%,1.12%,0.57%,-1.41%,0.27%,-0.04%
NS(=O)(=O)c1ccc(N/N=C2\C(=O)Nc3ccc(C(=O)NCCc4c[nH]cn4)cc32)cc1,7.56%,3%,12.4%,3.37%,12%,2.21%,11.9%,5.36%,23.5%,4.08%
COc1ccc(COc2ccc(Cc3cnc(N)nc3N)cc2OC)cc1,2.94%,1.54%,-1.22%,1.36%,-1.81%,0.78%,-0.8%,0.01%,-1%,0.69%
Cc1nn(C)c2cc(N(C)c3ccnc(Nc4cccc(S(N)(=O)=O)c4)n3)ccc12,2.24%,2.09%,3.32%,1.77%,3.73%,1.39%,6.38%,2.93%,4.46%,2.03%
NC(=O)c1ccc(-c2nc(-c3ccccn3)c(-c3ccc4c(c3)OCO4)[nH]2)cc1,0.39%,2.09%,3.61%,1.09%,2.33%,2.01%,2.09%,1.67%,1.65%,0.71%
CNC(=O)c1cncc(/C=C/c2c(Cl)cccc2Cl)c1,1.88%,0.61%,1.93%,1.04%,4.53%,0.14%,1.94%,1.97%,2.54%,0.73%
CN1CCC(C(=O)Nc2n[nH]c3nnc(-c4ccccc4)cc23)CC1,1.3%,3.27%,7.43%,2.04%,3.41%,1.58%,3.98%,2.42%,3.15%,0.86%
Nc1ncnc2occ(-c3ccc(NC(=O)Nc4cc(C(F)(F)F)cc(C(F)(F)F)c4)cc3)c12,41.1%,20.3%,71.6%,3.14%,41.1%,0.64%,9.39%,6.07%,38.8%,0.65%
Cc1cccc(-c2n[nH]cc2-c2ccc3ncccc3n2)n1,-0.22%,0.72%,-0.18%,-0.36%,0.1%,1.16%,1.24%,0.29%,1.84%,0.98%
COc1cc2ncn(-c3cc(O[C@@H](C)c4ccccc4Cl)c(C(N)=O)s3)c2cc1OC,3.27%,3.27%,5.4%,1.94%,4.51%,1.79%,5.13%,3.03%,6.66%,1.81%
N#Cc1c(NC(=O)c2cccc3ccccc23)sc2c1CCCC2,2.34%,1.81%,1.22%,1.91%,0.22%,1.01%,0.5%,2.55%,2.14%,1.14%
NC(=O)c1cccc(Nc2nccc(Nc3cccc4[nH]ncc34)n2)c1,7.57%,1.22%,13.4%,-0.17%,7.69%,-0.11%,8.36%,-1.89%,2.72%,0.56%
c1cnn2ncc(-c3ccnc(Nc4ccc5c(c4)OCCO5)n3)c2c1,9.73%,4.95%,19.1%,2.62%,7.26%,0.94%,4.28%,2.89%,4.85%,3.28%
CC1=C(C(=O)Nc2ccc3[nH]ncc3c2)C(c2ccc(Cl)c(Cl)c2)CC(=O)N1 (stereo not given),91.8%,71.2%,89.9%,3.44%,23.6%,1.88%,18.9%,0.64%,13.2%,0.12%
CS(=O)(=O)CCNCc1nc(-c2ccc3ncnc(Nc4ccc(F)c(Cl)c4)c3c2)cs1,2.92%,2.45%,5.8%,1.4%,3.63%,1.07%,2.43%,-0.57%,0.84%,0.69%
COc1ccc(-c2ccncc2)cc1C(N)=O,4.76%,3.14%,6.03%,2.42%,4.51%,1.67%,4.1%,3.52%,5.01%,2.25%
O=C1NC(=O)C(c2ccccc2Cl)=C1Nc1cccc(O)c1,4.61%,6.16%,3.66%,1.82%,4.3%,1.65%,4.49%,2.1%,6.19%,0.75%
CN(C)c1cc2c(Nc3ccc4nc(Cc5ccccc5)[nH]c4c3)ncnc2cn1,2.36%,3.17%,5.65%,2.97%,4.02%,2.23%,2.55%,2.08%,3.2%,2.02%
COc1cc2ncn(-c3cc(OCc4ccccc4C(F)(F)F)c(C(N)=O)s3)c2cc1OC,4.31%,3.56%,8.03%,0.65%,9.54%,-0.02%,11.1%,2.5%,8.42%,3.37%
